# About 1,400 (93%) of roughly 1,500 compounds were called active. The rule behind the calls is not given here. The set was probably picked from earlier hits. These entries were drawn from the full list. Measured potencies and affinities stand elsewhere.
# Assay: growth suppression of beta-catenin-knockout colon cells, dose response, cell-based, HCT116, human colon tumor (AID 1045)
# Conditions: CellTiter-Glo, 60 h; series mostly up to 30 µM; viability: at the top concentration
row,SMILES,viability
1,c1ccc(-c2cc3n(c2)CCc2ccccc2-3)cc1,80.8% (inactive)
2,CC(C[N+](C)(C)C)OC(N)=O (stereo not given),94.6% (inactive)
3,CC1CCN(CC(=O)N2c3ccccc3CCc3ccccc32)CC1,91.3% (inactive)
4,O=C(CSc1nnc(-c2ccccc2Cl)o1)Oc1ccc(Br)cc1,102% (inactive)
5,Cc1ccc(C(=O)Nc2ccccc2C(=O)NC(C(=O)O)C(C)C)cc1 (stereo not given),92.6% (inactive)
6,CCOC(=O)Nc1ccc(C)cc1Br,97.8% (inactive)
7,Cc1nn(C(=O)N2CCOCC2)c(C)c1C,93.1% (inactive)
8,O=S(=O)(NCCc1csc(-c2cccnc2)n1)c1ccc2c(c1)OCCO2,97.6% (inactive)
9,CCOc1ccccc1NC(=O)Cn1cnc2c(nnn2-c2cccc(OC)c2)c1=O,89.3% (inactive)
10,COCCn1c(=NC(=O)CSCC(=O)Nc2cc(C)on2)sc2cc(C(=O)OC)ccc21,114% (inactive)
11,CCOc1c(OC)ccc2c3c(c(=O)oc12)CCCC3,92.8% (inactive)
12,CCOc1ccc(C2/C(=C(\O)c3c(C)[nH]c(C(=O)OC)c3C)C(=O)C(=O)N2CCN(C)C)cc1 (stereo not given),101% (inactive)
13,COC(=O)c1cn(NC(=O)c2cc(OC)c(OC)c(OC)c2)c(=O)c2ccccc12,80% (inactive)
14,Cc1[nH]nc2c1C(c1ccsc1C)C(C#N)=C(N)O2 (stereo not given),94.6% (inactive)
15,CC(C)CCCCCCNC(=S)Nc1ccc(S(=O)(=O)N2CCOCC2)cc1,83.6% (inactive)
16,CC(=O)c1c(C)nc(-c2ccc(Cl)cc2Cl)n1O,94.7% (inactive)
17,Cc1cc(NC(=O)CSc2nc(-c3cccnc3)ccc2C#N)no1,88.9% (inactive)
18,[N-]=[N+]=NC1C[C@H](n2ccc(=O)[nH]c2=O)O[C@@H]1CO (stereo not given in full),97.4% (inactive)
19,COC(=O)c1cccc(N2C(=O)C(Cl)=C(N3CCOCC3)C2=O)c1,84.8% (inactive)
20,CS(=O)(=O)c1nc(-c2cccs2)cc(C(F)(F)F)n1,97.9% (inactive)
21,N#CC(c1ccc(Cl)nn1)c1ccc(Cl)cc1Cl (stereo not given),87% (inactive)
22,CCCCN(C)C(=O)C1CCC(=O)N(c2cc(OC)c(OC)c(OC)c2)C1c1ccc(OC)cc1 (stereo not given),100% (inactive)

row,SMILES,viability
1,O=C(NCc1ccc(F)cc1)C1C2C=CC3(CN(Cc4cccnc4)C(=O)C13)O2 (stereo not given),99.1% (inactive)
2,COCCNC(=O)NC1(C(F)(F)F)Oc2ccc(Cl)cc2O1 (stereo not given),90.1% (inactive)
3,COC(=O)c1ccc(/C=C(\C#N)C(=O)NC(C)c2ccccc2)cc1 (stereo not given),81.2% (inactive)
4,COC(=O)c1ccc(Oc2nc(C(N)=O)cc(-c3ccccc3)n2)cc1,89.1% (inactive)
5,CC(C)(C)c1ccc(CNc2ccc([N+](=O)[O-])cn2)cc1,87.2% (inactive)
6,Cc1ccc(CNc2ccc(O)cc2)cc1,89.3% (inactive)
7,CCN(CCNC(=O)Nc1ccc(Cl)cc1)c1ccccc1,99.3% (inactive)
8,O=C(c1nnc(Cc2ccc(Cl)cc2)o1)N1CCc2ccccc2C1,87.9% (inactive)
9,CN1CCN(c2nc(N3CCN(c4ccccc4)CC3)ncc2F)CC1,80.7% (inactive)
10,CNC(=O)C1C(=S)NC(N)=C(C#N)C1c1ccccc1 (stereo not given),81.2% (inactive)
11,CCC(Sc1nc2sc(C(=O)OC)c(C)c2c(=O)n1N)C(=O)N(CC)CC (stereo not given),98.7% (inactive)
12,Cc1cc(NS(=O)(=O)c2ccccc2)cc(Cl)c1O,94.8% (inactive)
13,O=C(NNc1nc2cc3c(cc2s1)OCO3)c1cccc(F)c1,91% (inactive)
14,COc1ccc(C(=O)OC2CCN(c3ncc(C(F)(F)F)cc3Cl)CC2)cc1,92.8% (inactive)
15,COc1ccc(CCN2C(=O)CN(Cc3ccccc3)CC2=O)cc1OC,86.4% (inactive)
16,O=C(NCCOc1ccccc1)C(c1ccccc1)c1ccccc1,101% (inactive)
17,Cc1cc2ncn(C(=O)N3CCC(C)CC3)c2cc1C,96.2% (inactive)
18,COC(C)(C)[C@H](O)COc1c2ccoc2cc2oc(=O)ccc12,96.7% (inactive)
19,CCOC(=O)c1[nH]c2ccc(OC)cc2c1NC(=S)N1CCN(c2ccccc2)CC1,93.1% (inactive)
20,Oc1ccc(C=Nc2ccc3ncccc3c2)c(O)c1,82.3% (inactive)
21,CCN(CC)S(=O)(=O)c1ccc(-c2nnc(SCc3nnc(-c4ccccc4)o3)o2)cc1,81.1% (inactive)
22,O=C(Nc1cccc(C(F)(F)F)c1)C12CC3CC(CC(C3)C1)C2,91.7% (inactive)

row,SMILES,viability
1,CN(C)c1nn(C(=O)Nc2cccc(C(F)(F)F)c2)cc1-c1ccccc1,82.9% (inactive)
2,CCCCCn1c(Sc2ccccc2)nc2c1c(=O)[nH]c(=O)n2C,83.4% (inactive)
3,CC(C(=O)NC(=O)NCc1ccccc1)N1C(=O)c2ccccc2C1=O (stereo not given),107% (inactive)
4,Cc1cc(NC(=O)Cn2c(=O)n(Cc3ccccc3)c(=O)c3ccccc32)no1,83.5% (inactive)
5,Cc1cc(Cl)ccc1N=c1ssnc1Cl,91.1% (inactive)
6,CCN(CC)C(=O)CCCOc1ccc(Cl)cc1Cl,83% (inactive)
7,O=C(Nc1cccc2ccccc12)N1CCN(Cc2ccc3c(c2)OCO3)CC1,96.3% (inactive)
8,COc1ccc(C(C)=O)cc1CSc1nc2ccccc2o1,96.2% (inactive)
9,CCOC(=O)C1=C(C)NC(=S)N(C(C)=O)C1c1ccc(Cl)cc1 (stereo not given),82.2% (inactive)
10,Cc1cc(C)c2c(=O)n(CC(=O)N3CCC(Cc4ccccc4)CC3)sc2n1,80.1% (inactive)
11,Cc1sc2c(=O)n3c(nc2c1C(=O)NCCCN1CCOCC1)CCCCC3,97.5% (inactive)
12,CCCCNS(=O)(=O)c1ccc2nc(-c3cccnc3)cc(C(=O)NC3CC3)c2c1,92.2% (inactive)
13,O=C(NCc1ccccn1)c1c(O)c2cccc3c2n(c1=O)CC3,97.4% (inactive)
14,CNC(=S)N/N=C(\C)c1ccc(N2CCOCC2)cc1,91.4% (inactive)
15,COc1cccc(OCC(=O)NN=C2c3ccccc3-c3ccccc32)c1,97% (inactive)
16,O=C(CSc1ncnc2c1nnn2-c1ccc(F)cc1)NCC1CCCO1 (stereo not given),84% (inactive)
17,Cc1cc(NC(=O)c2sc(Nc3cccc(C(F)(F)F)c3)nc2N)no1,88.3% (inactive)
18,COc1ccc(Nc2oc(COc3ccc(Cl)cc3)nc2C#N)cc1,84.1% (inactive)
19,CCCn1c(SCC(=O)c2ccc3c(c2)NC(=O)CO3)nc2ccccc21,82.9% (inactive)
20,C=CCNc1nc(Nc2ccc(-c3nc4ccccc4o3)cc2)nc(N2CCOCC2)n1,93.2% (inactive)
21,CCOC(=O)c1c(C2COc3ccccc3O2)csc1NC(=O)c1ccccc1 (stereo not given),87.7% (inactive)
22,O=C(CCNc1cc(Cl)cc(Cl)c1)c1ccco1,87.6% (inactive)

row,SMILES,viability
1,O=C(NCc1ccc2c(c1)OCO2)c1ccc2c(c1)C(=O)N(CC1CCCO1)C2=O (stereo not given),105% (inactive)
2,COC(=O)COc1ccc(S(=O)(=O)NCc2ccncc2)cc1,96.7% (inactive)
3,C=CCNC(=O)c1ccccc1NC(=O)c1ccccc1C,101% (inactive)
4,CCOc1ccc(N(CC(=O)NC2CCCCCC2)S(=O)(=O)c2c(C)noc2C)cc1,101% (inactive)
5,Nc1c(NCCN2CCOCC2)c2ccccc2oc1=O,85.6% (inactive)
6,COc1cccc2cc(C(=O)N(C)C)c(=O)oc12,92.8% (inactive)
7,Cc1[nH]nc2c1C(C1CC=CCC1)C(C#N)=C(N)O2 (stereo not given),96.1% (inactive)
8,Cc1cc(C)c2c(=O)n(CC(=O)NCCCN3CCOCC3)sc2n1,83.9% (inactive)
9,N/C(=N\c1nc(C(F)(F)F)cc(=O)[nH]1)Nc1ccc(Cl)cc1,90.8% (inactive)
10,OCCn1c(C(F)(F)F)nc2ccccc21,90.5% (inactive)
11,COC(=O)Nc1nc2c(s1)CCCC2,104% (inactive)
12,O=C(N/N=C/c1ccc(O)c(O)c1O)/C(=C/c1ccc([N+](=O)[O-])cc1)NC(=O)c1ccccc1,81.1% (inactive)
13,COc1ccc(N2CCN(C(c3cc(OC)ccc3OC)c3nnnn3CC3CCCO3)CC2)cc1 (stereo not given),89.4% (inactive)
14,Cc1cccc(CS(=O)(=O)c2nnc([C@H](Cc3ccccc3)NC(=O)OC(C)(C)C)o2)c1,92.4% (inactive)
15,CCCCS/C(N)=N/N=C/c1ccccc1O,97.4% (inactive)
16,CC(C)c1cc(=O)oc2c3c4c(cc12)CCCN4CCC3,86.2% (inactive)
17,CN1/C(=C\C(=S)NC(=O)c2ccc([N+](=O)[O-])cc2)C(C)(C)c2ccccc21,94.3% (inactive)
18,O=S(=O)(c1cccc2ccccc12)N1CCSC1,96.6% (inactive)
19,CCCCn1c(=NC(=O)c2ccco2)c(C(=O)OCC)cc2c(=O)n3ccccc3nc21,81.3% (inactive)
20,Cc1cc(Nc2ccccc2)nn1C(=O)c1ccccc1,98.3% (inactive)
21,CCCC(=O)Nc1ccc(C)c(O)c1,93.3% (inactive)
22,COC(=O)c1cc(OC)c(OC)cc1NC(=O)c1ccccc1,89% (inactive)

row,SMILES,viability
1,OC1(c2cccc(C(F)(F)F)c2)CCN(c2ccc(-c3ccccc3)nn2)CC1,93.7% (inactive)
2,CCN(CC)c1ccc(N=Cc2ccc(N(CC)CC)cc2O)cc1,87.8% (inactive)
3,CCCCNC(=O)Nc1c(C(=O)OC)[nH]c2ccc(C)cc12,81.5% (inactive)
4,CN(C)S(=O)(=O)c1cccc(NC(=O)COC(=O)c2cccc(S(=O)(=O)N3CCc4ccccc4C3)c2)c1,91.7% (inactive)
5,c1ccc2c(c1)CCCC2C1=NCCN1 (stereo not given),96.7% (inactive)
6,O=C(Nc1cccc2ccccc12)c1onc2c1CCCC2,87.9% (inactive)
7,COc1ccc(NC(=O)CCCn2c(=O)c3sccc3n(Cc3ccccc3)c2=O)cc1,90.1% (inactive)
8,OC1C2CN3CCN(C2)CC1(Cc1ccccc1)C3 (stereo not given),97.8% (inactive)
9,O=C(c1ccc2c(=O)n(CC3CCCO3)c(=S)[nH]c2c1)N1CCN(c2ccccc2)CC1 (stereo not given),99.5% (inactive)
10,CCOC(=O)N1CCN(C(=O)c2nn(-c3ccc(C)cc3)c(=O)c3c2c2ccccc2n3C)CC1,88.9% (inactive)
11,C=CCNc1nnc(SC2CC(=O)N(c3ccc(OC)cc3)C2=O)s1 (stereo not given),101% (inactive)
12,COc1ccc(S(=O)(=O)CCC(=O)N(C)c2ccc(OC)cc2OC)cc1,87% (inactive)
13,Cc1c(Cl)ccc2sc(NC(=O)CN3C(=O)c4ccccc4C3=O)nc12,101% (inactive)
14,CCCCN1C[C@H](O)[C@@H](O)[C@H](O)[C@H]1CO,99.3% (inactive)
15,O=C(COC(=O)c1c2c(nc3ccccc13)CCCC2)Nc1ccc2c(c1)OCO2,83.9% (inactive)
16,O=C(COC(=O)c1cccnc1Nc1cccc(C(F)(F)F)c1)NCc1ccc2c(c1)OCO2,84.7% (inactive)
17,CCOC(=O)Cn1c2ccccc2c2nc3ccccc3nc21,89.9% (inactive)
18,Cc1ccc(Cn2nc(C)c(NC(=O)CSc3nc4c(c(C(F)(F)F)n3)CCc3ccccc3-4)c2C)cc1,90.2% (inactive)
19,COc1ccc(CCn2c(N)c(C(=O)NCc3ccco3)c3nc4ccccc4nc32)cc1OC,81.8% (inactive)
20,COc1ccccc1CN=Cc1[nH]c2ccc(Br)c(Cl)c2c1O,80.3% (inactive)
21,COc1ccc(C(=O)OCC(=O)c2cc(OC)ccc2OC)c(OC)c1,88.4% (inactive)
22,O=C1[C@H]2[C@H]3[C@H](O)[C@H](O)C/C(=N\OC[C@@H](O)COCc4ccco4)[C@@H]3CC[C@H]2C(=O)N1c1ccc(F)cc1F,93.9% (inactive)

# Source: PubChem BioAssay AID1045 (SRMLSC, 2008)
